Bioassay records: PubChem BioAssay, National Center for Advancing Translational Sciences (NCATS)
DT40 TDP1 no CPT: qHTS for Inhibitors of human tyrosyl-DNA phosphodiesterase 1 (TDP1): qHTS in cells in absence of CPT | DT40 Tdp1-/- hTDP1 cells, no CPT, ATP luminescence, 48 h | AID 686978, 2013 | Potency, µM (highest dose often 46.2 µM), inactives show top-dose activity change, negative = growth inhibition, actives largely listed as inhibitors | 420,000 tested, 15% active; further: potency means the concentration at half of the fitted maximal effect; nearly all actives have a fitted effect of over 55% in size
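Growth of hTDP1-complemented DT40 Tdp1-knockout cells is measured by ATP luminescence after at least 48 hr compound exposure at 37 °C, with DMSO substituting for the 20 nM CPT used in the parallel screen.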
TDP1 cell CPT: qHTS for Inhibitors of human tyrosyl-DNA phosphodiesterase 1 (TDP1): qHTS in cells in presence of CPT | chicken DT40 Tdp1-/-;hTDP1 cells + 20 nM CPT, ATP luminescence, 48 h | 420,000 tested, 12% active | Potency, µM (series often up to 46.2 µM), for the others: at the top dose activity change, negative = growth inhibition, hits mostly inhibitors; further: potency means the concentration at half of the fitted maximal effect; nearly all actives have a fitted effect of over 55% in size
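Cell growth measured by CellTiter-Glo luminescence after a minimum 48 h, 37 C compound exposure with 20 nM CPT in Tdp1-knockout DT40 cells stably expressing hTDP1, seeded 400/well; qHTS titration format.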
IL1B secr inh: qHTS for Inhibitors of Inflammasome Signaling: IL-1-beta AlphaLISA Primary Screen; THP-1 LPS/ATP IL-1B secretion, AlphaLISA, 16 h; stronger effect = lower value; activity change, % at 57.5 µM; 360,000 tested, 4.7% active; AID 743279, 2014; in the data active means activity change below about -50%; inconclusive means mostly about -30% to -49%
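Secreted IL-1B measured by AlphaLISA bead assay after 16 h compound exposure of THP-1 cells; compounds (final up to 57.5 uM) added 1 h before LPS (250 ng/mL) and ATP (1.25 mM) stimulation; lower signal means less secretion.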
HT1080 IDH1KD tx: qHTS for induction of synthetic lethality in tumor cells producing 2HG: qHTS for the HT-1080-IDH1KD cell line. HT-1080 IDH1 knockdown viability, ATP luminescence, 48 h. Potency, µM (highest dose often 46.1 µM), without a hit: at the top dose activity, negative = toxicity, hits mostly cytotoxic. 360,000 tested, 2% active. AID 686971, 2013;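 further: potency means the concentration at half of the fitted maximal effect; 0% = DMSO wells and -100% = cell-free medium wells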
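Luminescent ATP read-out (CellTiter-Glo, 10 min at room temperature) after 48 h compound exposure at 37 °C gave viability of IDH1-knockdown HT-1080 cells. Activity was normalised to DMSO and cell-free wells, then fitted as concentration-response curves.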
HT1080NT lethal: qHTS for induction of synthetic lethality in tumor cells producing 2HG: qHTS for the HT-1080-NT fibrosarcoma cell line; HT-1080-NT fibrosarcoma viability, CellTiter-Glo ATP luminescence, 48 h; Potency, µM (series often up to 46.1 µM), for the others: at the highest dose activity, negative = less viability, usual class: cytotoxic; 360,000 tested, 1.6% active; AID 686970, 2013;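 further: NT is the 2HG producing partner of a matched IDH1 knockdown line; potency means the concentration at half of the fitted maximal effect; 0% = DMSO-treated cells and -100% = media-only wells without cells; nearly all actives have a fitted effect of over 55% in size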
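Luminescent CellTiter-Glo readout after 48 hours of compound exposure at 37 degrees C defined viability of HT-1080-NT cells. Activity was normalized to DMSO wells and cell-free media wells; concentration-response curves were fitted and assigned curve classes.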
* = called active by the depositor; ? = inconclusive; nt = no result given. Most compounds without a hit are left out; they make up all but 19% or so of the library. Unless noted, the call rests on the fitted dose curve; in most records, active means well fitted curve in the direction sought with a large enough effect; inconclusive means small, poorly fitted or top-dose-only effect, or another doubt; inactive means no such curve, though single readings can be large; an effect the other way counts as inactive or inconclusive. Unless noted, on the % scale 0 is the no-effect control and ±100 the full control effect.

SMILES	DT40 TDP1 no CPT	TDP1 cell CPT	IL1B secr inh	HT1080 IDH1KD tx	HT1080NT lethal
O=C(NCc1ccccc1Br)c1cccc2c1C(=O)c1ccc(-c3ccc(OC(F)(F)F)cc3)cc1S2(=O)=O	7.3µM*	8.2µM*	6	-3%	-2%
O=C(CSc1n[nH]c(=O)n1C1CC1)NCc1ccccc1Cl	15%	-6%	2	0%	1%
O=C(Nc1ccc(C(F)(F)F)cc1[N+](=O)[O-])O[C@H]1[C@H](Cc2ccccc2)NS(=O)(=O)[C@H]2C[C@@H]3C=C[C@]12O3	16µM*	21µM*	-50*	-20%	-9%
C[C@H]1CN=C(N(C)C)N1CCc1cccc(F)c1	-7%	3%	20	4%	-7%
O=C(N/N=C/C=C/c1ccccc1)c1cc(C2CC2)[nH]n1	-20%	7%	-54*	0%	-2%
COc1ccc([N+](=O)[O-])cc1NC(=O)C1CCCN1S(=O)(=O)c1cccs1 (configuration not stated)	?	-1%	-18	-11%	-17%
COc1ccc(C(=O)NC(=S)NC(C)C)cc1Br	?	?	0	?	?
Cc1ncsc1CCC(=O)N1CCCC(Nc2ccc(C(C)C)cc2)C1 (configuration not stated)	26µM*	?	1	3%	4%
CC(=O)N1Cc2cc(C(=O)NCC(F)(F)F)nc(-c3cccc(-c4cc5ccccc5o4)c3)c2[C@@H]1CCO	?	-22%	24	9%	6%
Cn1cc(CN(C(=O)Nc2ccccc2)C2CCCCC2)c2ccccc21	8.2µM*	6.5µM*	nt	nt	nt
CC(C)NC(=O)N1CCCC2(CCN(C(=O)c3ccncc3)CC2)C1	-14%	3%	nt	nt	nt
Cc1ccc(-c2ccc(/C=C3/NC(=O)NC3=O)o2)cc1[N+](=O)[O-]	21µM*	?	-8	-14%	-10%
CN1CCN(c2nc(-c3ccc(C(C)(C)C)cc3)nc3ccccc23)CC1	21µM*	?	-16	-15%	-15%
CCOCc1c(C(=O)NC2=Nc3ccccc3NC(CC)=C2C(=O)OCC)oc2ccccc12	16µM*	23µM*	-10	?	?
CCCN1CCC(=O)N([C@H](CSc2ccc(Br)cc2)c2ccccc2)CC1	16µM*	?	13	-1%	3%
Cc1ccc(N(Cc2cc3cc(C)ccc3[nH]c2=O)C(=O)c2cccs2)cc1	23µM*	?	11	2%	14%
Cc1ccc(S(=O)(=O)CCSC(=N)N)cc1	16µM*	?	-115*	?	?
C=CCNc1nnc(SC2CC(=O)N(c3ccc(OCCC)cc3)C2=O)s1 (configuration not stated)	4.1µM*	1.8µM*	9	?	?
CCC(C(=O)NCCCN1CCCC1=O)n1c2ccccc2c2nc(=O)cc(C)n21 (configuration not stated)	10%	3%	-5	22%	20%
COc1cccc(C2CC(=O)Nc3cc(OC)c(OC)cc32)c1 (configuration not stated)	-25%	-26%	21	9%	-2%
C/C(=N\NC(=O)c1ccccc1-n1cccc1)c1ccccn1	1.8µM*	2.1µM*	112	?	?
CCOC(=O)c1c(C)n(S(=O)(=O)c2ccc(C)cc2)c2ccc(NS(=O)(=O)c3ccc(C)cc3)cc12	21µM*	18µM*	nt	nt	nt
